Activity calls are given as the source filed them. How the source made its calls: active means hit-call score of the fitted dose curve at least 0.9, where 1 is the maximum; inactive means score below 0.9.
Assay: CCTE_Shafer_MEA_acute_burst_percentage_mean: CCTE's Neural Acute Assay for Percentage of Spikes in a Burst, Shafer Lab (AID 2284017);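 on AC50: curve fitted for loss of signal so potency reflects decreased burst percentage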
Experimental: CCTE_Shafer_MEA_acute assay is conducted using Axion Biosystems 48 well microelectrode array (MEA) plates and Maestro recording system. Each well of the MEA plate contains a grid of 16 microelectrodes embedded in the culture surface. Electrically active cells, such as neurons, can be cultured over the electrodes, and electrical activity in these cells can be recorded extracellularly. The spontaneous firing of neurons is captured from each electrode on a microsecond timescale providing both temporally and spatially precise data. […] The CCTE_Shafer_MEA_acute assay uses primary cultures of rat cortical neurons. As these cultures mature over time, neural networks develop functional activity and form cohesive networks in which electrical activity can be highly coordinated. Baseline 40-minute recordings are made on days post-plating 13 or 15, followed by a secondary 40-minute recording after chemical exposure.CCTE_Shafer_MEA_acute_burst_percentage_mean is a component of the CCTE_Shafer_MEA_acute assay. It measures the percentage of spikes (action potential firing) in a single-electrode burst (temporally-clustered groups of spikes) as the number of spikes in bursts divided by the total number of spikes during a recording in a microelectrode array (MEA) using Axion Biosystems Maestro 768 channel amplifier with the AxIS adaptive spike detector. The average of the burst percentages across electrodes is calculated to report a well-level value. The recordings before and after chemical treatment are used to calculate a percent change in the mean burst percentage in each well.Data from the assay component CCTE_Shafer_MEA_acute_burst_percentage_mean was analyzed into 1 assay endpoint. This assay endpoint, CCTE_Shafer_MEA_acute_burst_percentage_mean, was analyzed in the negative analysis fitting direction relative to DMSO as the negative control and baseline of activity. Using a type of functional reporter, gain or loss-of-signal activity can be used to understand electrical activity.
Spontaneous activity in the cortical cultures was recorded using an Axion Biosystems Maestro 768 channel amplifier and Axion Integrated Studios (AxIS) v1.8 (or later) software. The amplifier recorded from all channels simultaneously (gain = 1200 x; sampling rate = 12.5 kHz/channel): raw signals were filtered with a Butterworth band-pass filter (300-5000 Hz), which filters out slower local field potentials leaving only fast potentials, i.e., "spikes", arising from extracellular currents associated with action potentials (Pine 2006; Wheeler and Nam 2011). On-line spike detection of filtered signals was conducted with the AxIS adaptive spike detector, using a threshold of 8x the root mean squared (rms) noise on each channel. Any electrodes with rms noise levels greater than 5 uV were grounded (e.g., no data were recorded). Once grounded, an electrode was grounded for the duration of the experiment. All recordings were conducted at 37 C. Wells were deemed usable if on the day of the exposure >/= 10 electrodes were active (defined as >/= 5 spikes/min). On DIV 13 or 15, a minimum of three wells from one cortical culture preparation were treated with each compound (0.03-40 uM). Prior to recording baseline activity, each mwMEA plate was placed in the Maestro at 37 C and allowed to sit for 20 min while firing rates stabilized. Baseline activity (40 min) was recorded before the addition of each compound. An additional 40 min of spontaneous activity was recorded in the presence of each compound. Changes in network parameters relative to baseline were assessed following compound treatment.
For OCc1ccccc1, the outcome was “inactive”.
For CCc1ccc(O)c(C(C)(C)C)c1, the AC50 was 2.12 µM (active).
For Cc1ncc([C@@H](CCCCCCc2ccc3c(n2)NCCC3)CC(=O)O)cn1, the outcome was “inactive”.
For O=S(=O)(O)c1ccc(N=Nc2c(O)ccc3cc(S(=O)(=O)O)ccc23)cc1, the outcome was “inactive”.
In the case of COc1cc2c(c(OC)c1OC)-c1ccc(OC)c(=O)cc1[C@@H](NC(C)=O)CC2, the outcome is reported as “inactive”.
With COc1cc(C(C)C)c2c(c1)S(=O)(=O)N(COc1cc(=O)n3cccc(OCCN4CCCCC4)c3n1)C2=O the outcome was “inactive”.
For CC(C)C(=O)Nc1ccc([N+](=O)[O-])c(C(F)(F)F)c1, the AC50 was 6.55 µM (active).
For Cn1c(=O)c2[nH]cnc2n(C)c1=O, the outcome was “inactive”.
With CCCCCCCC1CCC(=O)O1 (stereo not drawn) the AC50 was 20 µM (active).
With CCCCC(CC)C(=O)OCCOCCOCCOC(=O)C(CC)CCCC (stereo not drawn) the outcome was “inactive”.
With c1ccc2cc3ccccc3cc2c1 the outcome was “inactive”.
For CC[C@H](C)C(=O)O[C@H]1C[C@H](O)C=C2C=C[C@H](C)[C@H](CC[C@@H](O)C[C@@H](O)CC(=O)O)[C@H]21, the outcome was “inactive”.
For COCc1nnc(-c2ccc[n+]([O-])c2)n1-c1c(Cl)c(Cl)cc2[nH]c(=O)c(=O)[nH]c12, the AC50 was 17.2 µM (active).
With CCCc1ccccc1 the outcome was “inactive”.
With OC(CCl)CCl the outcome was “inactive”.
With c1ccc(C(O[C@@H]2CCCN(CCc3ccc4c(c3)OCO4)C2)c2ccccc2)cc1 the outcome was “inactive”.
In the case of CCCCCCCC/C=C\CCCCCCCC(=O)OC[C@@H](O)[C@H]1OC[C@H](O)[C@H]1O, the outcome is reported as “inactive”.
With C=CCc1cc(S(=O)(=O)c2ccc(O)c(CC=C)c2)ccc1O the outcome was “inactive”.

From PubChem BioAssay (EPA / NIEHS)
